Consider 58 sequences from the supplement of paper PMC11417369.

Whole data set: some 25,000 sequences, median “ln(normalized median fluorescence intensity)” near 7.1, cut for the highest 2% near 10. Shown is part of a subset that was picked to be rich in the highest values.

This test deals with PfSIP2 AP2 domain 1 (GST-tagged). As to the kind of experiment: gcPBM binding intensity (ln(normalized median fluorescence intensity)); higher = stronger DNA binding. An outline of the steps: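 In this array assay, P. falciparum DNA-binding domains with a GST tag, expressed in E. coli, were applied for 1 h to primer-extended double-stranded 36-bp intergenic genomic probes and negative controls on an Agilent 4 × 180k array. Bound protein was visualised with Alexa488 anti-GST antibody at 488 nm. Binding intensity is the highest Masliner-normalised natural-log median intensity across replicate spots of either probe orientation.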
Consider “TATTATATTCTGCTTACACACATATATATATATATA [CACACA_site3060]”, for which the “gcPBM binding intensity (ln)” value worked out at 9.32. As to “AAAAATAAAGAAACAGGTACGCATATATTAAGATAT [XGTACX_site8097]”, the “gcPBM binding intensity (ln)” value was 7. The same measure for “AGGATATGCAGACACACACACATATAGATTTATATA [CACACA_site7100]”: 7.08; for “ATGGATTATACGTGCACACATATATACCAATAAATA [CACACA_site4524]”: 10.5; for “CTATTTTATATGTGCACACATATACACCCACAAATA [CACACA_site1131]”: 9.31. The same measure for “TACACCCATAGACACACACACACGCATAAAAAAAAA [CACACA_site8428]”: 7.55; for “ATTTTTTAAATTTAAACACACATTTTGTATATGTTT [CACACA_site1654]”: 7.02; for “TATATTTGAAATATATGTACTTATAATACAGTTTAA [XGTACX_site8039]”: 6.94.

With “ATTATACACGCGCGCACACACAACAAAAAAAAAAAA [CACACA_site7630]”, the “gcPBM binding intensity (ln)” value is 7.59.

Turning to “GAAAGAATAAAATAAACATGCAAATAAAACATAAAA [TGCATGCA_site471]”, the “gcPBM binding intensity (ln)” value was 7.2. For “TATTTTTAACAGTGCACACATAACTTAATTATATGT [CACACA_site2194]” the value was 10.6. For “CTGTCTGCAGATATGGTGCATTTGTAAGATCTTACA [GTGCAC_site9870]” the value was 10.4; for TATATATATAAATGAATGCACTTTAGAAAAAAGTAC, 8.52; for “ATATGCACTCATTGTGCACACGCATATTACGAAAAG [CACACA_site2637]”, 11.

For the sequence “ATAATATATAATATAGTGCATTATTTATTAATTAAT [GTGCAC_site9852]”, the “gcPBM binding intensity (ln)” value was 10.1.

On to “GAATTATAAATTATAGTGCATAAAATTATGGCATAA [GTGCAC_site9938]”, for which the “gcPBM binding intensity (ln)” value amounted to 8.52. The same measure for “TGCACGCACAGACACACACACAACTAAAAAATAATG [CACACA_site7250]”: 7.33. For TTATTTATTTATATAGTGCAATAAACACATAAATAG the value was 8; for “AACTGTAAAAAATATAAACACACATAGAAATATATA [CACACA_site8002]”, 7.01; for “CTATAATAATAAAGTGAACACACACCGATAATATAT [CACACA_site9377]”, 7.02. For “AATATTTGTTAAAGAGGTACACCATTTGGTAGGGAA [XGTACX_site2165]” the value was 7.06; for “GATGTATAAAATAATACATGCATGTCCTACATATAT [TGCATGCA_site155]”, 6.89; for “CCTAAAGTGTAAAATTCACACACATATATATATATA [CACACA_site8385]”, 8.94. “ATCTAATATATATTCTGTACGTAATTAAAACCACAA [XGTACX_site3152]”: the “gcPBM binding intensity (ln)” value was found to be 7.54. The same measure for “AAAAAACGCACTCGTACACACATATTTTCTTTCTAA [CACACA_site3089]”: 8.76; for “TATACTTTATATATTTTGTATATATATTTTTTTTAT [TGCATGCA_negctrl_site530]”: 7; for “CTTTTAAATTATTTTTGTACATAATTATATATATAT [XGTACX_site4128]”: 8.44. For “TGTACACCCAGAAATGCACACACATATATATATATA [CACACA_site8716]” the value was 9.53; for “TTTTAACATATAAGTACACACATATAATCAATCATA [CACACA_site2325]”, 7.25; for “GAATTTATGAACTGTGCATGTAAAAAAAACAACAAA [TGCATGCA_site449]”, 8.15.

With “GGAACTTTTGGAGGTGCATGCGGAGCAATCTTTTCA [TGCATGCA_site454]”, the “gcPBM binding intensity (ln)” value came to 10.6. The same measure for “CAGGTGCACTATATTACACACGCTTCTTTTTTTTTA [CACACA_site2069]”: 12.4; for “ATATGTATATATATTTGTACGTAAAATGAAATCTAA [XGTACX_site213]”: 7.45; for “ATATGTTATATAAATATATATATATATATATATATA [TGCATGCA_negctrl_site594]”: 9.55. Regarding “TTATATAATCCTTTCAAACACACAAAATATAATTAA [CACACA_site1830]”, the “gcPBM binding intensity (ln)” value was 6.91. The same measure for “AATGTACACCCACCCACACACAAACAAATATATATA [CACACA_site5521]”: 7.62; for AAATAGTTGTTAAAGGTGCACAATATGGATATAAGA: 11.2. Consider “AATATTTATGGGTGCACACAAACATACATATATATA [CACACA_site3395]”, for which the “gcPBM binding intensity (ln)” value came out at 11.8. For “TAACAAAACCTTATATGTACACACATATACATCACA [XGTACX_site6772]” the value was 7.16. Turning to “TTTTTATTTTTTTATTTCTTATCAAATAAAATATAT [XGTACX_negctrl_site537]”, the “gcPBM binding intensity (ln)” value is 6.84. For “TATTGTTACTTTATATGTACTAATTAAACATATACA [XGTACX_site6363]”, the “gcPBM binding intensity (ln)” value turned out to be 7.24. The same measure for “ATTACATACGAGCACACGTAAAAGTATAATATAAAA [GTGCAC_negctrl_site446]”: 6.94; for “TACAAATATATAAAATGTACATATATATACATATTA [XGTACX_site3029]”: 6.92. As to “AAAAAAAATGATAATATACACACTTATGGGAGAGCG [CACACA_site2516]”, the “gcPBM binding intensity (ln)” value was 6.97. Turning to “TCTAACATATCTTTAATACACACTTAAAAAAGTACT [CACACA_site652]”, the “gcPBM binding intensity (ln)” value stood at 7.03.

Take “GGACTTAAATAAAATGGTACAGAATTTATATATATT [XGTACX_site8214]”: the “gcPBM binding intensity (ln)” value was determined as 6.83. The same measure for “TAAAAGAAATAATATACACACATATATAAAAATAAA [CACACA_site1329]”: 6.86.

As to “TAACAATTAATAAAAGGTACACTTGAATATGCACCA [XGTACX_site2717]”, the “gcPBM binding intensity (ln)” value was 10.5. As to “TAGAATAAGATAGATATACACACCATTATAAATATA [CACACA_site2500]”, the “gcPBM binding intensity (ln)” value amounted to 6.78.

For TTTTTTGTTACAACAGTGCAAAAAAACCTTAATGTT, the “gcPBM binding intensity (ln)” value stood at 7.84. Regarding “AAAAATAAAACAATTACACACATAATTTTATTTTTA [CACACA_site928]”, the “gcPBM binding intensity (ln)” value worked out at 6.86. The same measure for “TAAGAAATTGAGCGCACACATACATCTGTGGGATGG [CACACA_site1548]”: 6.71.

In the case of “CTCCTCATATAATTTTGTACATAAAAAATTACCATT [XGTACX_site3879]”, the “gcPBM binding intensity (ln)” value was 7.31. For “ATAAAATTATTATATACATGCAAAATTAATATATTG [TGCATGCA_site507]” the value was 6.84.

Take GTCTAAAAATAAAAAGTGCATTTGTTTAATATTTTG: the “gcPBM binding intensity (ln)” value came out at 9.52.

For the sequence TGATTCTAACTTATGGTGCAACATTATGGACACCGT, the “gcPBM binding intensity (ln)” value was 10.7. The same measure for “ATTATGCACGGACACACACACACACCCCTAAAAAAT [CACACA_site5426]”: 7.88. For “TATAATGCTCTTCTTTGTACATATTATGATTATATT [XGTACX_site2332]” the value was 7.15.
